In PubChem BioAssay AID1566 (Sanford-Burnham Center for Chemical Genomics, 2009):
“And” between values parts separate entries of the source, which are not always exact repeats. Equal entries are not always repeated. Out of some 290,000 compounds screened, about 1,800 (0.62%) were called active. No stated cut-off is given here; in the data, active means inhibition above about 50%; inactive means the rest. The entries come from a sample that favours actives as a whole.

Assay: NOD2 signaling inhibitors, cell-based, luminescence, uHTS, HEK293 (AID 1566)
Conditions: HEK293 NOD2/NF-kB luciferase reporter, at 4 µM, hits give high values

inhibition, inactive:
CCCn1c(=O)c(C(=O)Nc2c(C)n(C)n(-c3ccccc3)c2=O)c(O)c2ccccc21 0.6%
O=C(O)CC1NC(=O)N(c2ccc(Cl)cc2)C1=O (stereo unspecified) 5.4%
CCOCCCNC(=O)C(NC(=O)CNC(C)=O)c1ccc(C)cc1 (stereo unspecified) 3.7%
COC(=O)C1(Cc2cc(-c3cccnc3)no2)CCN(C(=O)OC(C)(C)C)CC1 15.6%
NC(=O)CSc1nc2ccccc2c(=O)n1Cc1ccccc1 5.3%
Cc1csc2c(N3CCN(C(=O)Nc4ccccc4)CC3)ncnc12 34.1%
Fc1ccc2nc(Nc3nc4c(F)cc(F)cc4s3)sc2c1 -36.7%
CCOc1cc(/C=C2\NC(=S)N(C)C2=O)ccc1OCc1ccc(C(=O)O)cc1 -3%
CC(C)(C)c1ccc(C(=O)OC/C(O)=C(\C#N)c2nc3ccccc3s2)cc1 30.1%
CCC(=O)OCn1nnc2ccccc2c1=O 7.6%
Cc1cccnc1CCNC(=O)c1ccc(OC2CCN(Cc3ccccn3)CC2)cc1 2.1%
COc1ccc(OC)c(S(=O)(=O)N(C)CC(=O)Nc2ccc3c(c2)OCO3)c1 4.6%
Oc1ccc(N=Nc2ccc3c(c2)OCCO3)c2ncccc12 -8.2%
Cc1ccc(C2CC(c3cccs3)=NN2C(=O)CCl)cc1 (stereo unspecified) 37.3%
CCOC(=O)c1c(N)sc(C(=O)N(CC)CC)c1C 2.6%
COc1ccc(/C=C/c2c(-c3ccc(OC)cc3)oc3ccc(-c4ccc(OC)cc4)cc23)cc1 4.5%
CC(C)CC(N)c1cn([C@@H](CCC(=O)O)C(=O)N2CCNCC2)nn1 (stereo partly specified) -7.7%
CC[n+]1c(/C=C/c2ccc(OC)c(OC)c2)ccc2ccccc21 -117%
COc1ccc(N(CC(=O)NCCC2=CCCCC2)S(=O)(=O)c2ccccc2)c(OC)c1 1.9%
COc1cccc(-c2cc(C(F)(F)F)n3ncc(C(=O)N4CCc5ccccc5C4)c3n2)c1 17.4%
COc1cccc(/C=N/Nc2ccc([N+](=O)[O-])cc2)c1O -64%
CCn1c(C)c(C(C)=O)c(N2CCN(c3cccc(Cl)c3)CC2)nc1=S 15.5%
COc1ccc(/C=C2\CC/C(=C\c3ccc(OC)cc3OC)C2=O)c(OC)c1 -4.6%
O=C(CSc1nc2ccccc2[nH]1)Nc1cccc(S(=O)(=O)N2CCOCC2)c1 24.9%
CCN(CC)C(=O)CNc1ccc(C(F)(F)F)cc1[N+](=O)[O-] 4.7%
CNc1nnc(-c2cc3ccccc3oc2=O)s1 -76.8%
COc1ccc(S(=O)(=O)N2CCCCC2)cc1NC(=O)CN(C)C1CCCCC1 8%
COc1ccc(S(=O)(=O)Nc2ccc3c(c2)OCCO3)cc1OC 4%
CCN1CCN(S(=O)(=O)c2cc(OCC(=O)NC3CCCCC3)c(C)cc2Cl)CC1 35.8%
COCCn1c(C)cc(C(=O)COc2cccnc2[N+](=O)[O-])c1C 4.6%
Cc1cc(C)nc(N(C#N)Cc2cccc([N+](=O)[O-])c2)n1 15.2%
Cc1oc(-c2ccc3c(c2)OCCO3)cc1C(=O)NCC(=O)O 18%
Cc1ccc(-c2csc(N3CCN(CCCn4c(C(F)(F)F)nc5ccccc54)CC3)n2)cc1 19.9%
O=C(CN1CCOCC1)N1CCc2ccccc2C(c2ccccc2)C1 (stereo unspecified) 17%
CC(=O)CSc1ncnc2sc3c(c12)CCC3 12.6%
COc1ccc(-c2nnc(SCC(=O)NC3CCCCC3)o2)cc1 6%
O=C(CSc1ccc(Br)cc1)N1CCOCC1 0%
Cc1nn(-c2ccccc2)c2nc(C(F)(F)F)[nH]c(=O)c12 30.5%
O=C(NCCc1ccc(F)cc1)Nc1ccccc1 -13.6%
COc1ccc(S(=O)(=O)N(CC(=O)N2CCN(C)CC2)c2ccc(C)cc2)cc1Br -9.5%
Cc1ccc2[nH]c(=O)c3cc(C(=O)N(C)c4ccccc4C)sc3c2c1 13.1%
FC(F)(F)c1cc(-c2ccccc2)nc2ncnn12 -1.1%
CCCc1nc2ccccc2c(C(=O)OCC(=O)Nc2cccc(S(=O)(=O)N3CCOCC3)c2)c1CC -4.4%
CCn1cc([N+](=O)[O-])c(C(=O)Nc2nc(-c3ccc(C)c(C)c3)c(C)s2)n1 13%
Cc1ccc(NC(=O)C(CC(C)C)NC(N)=O)cc1Cl (stereo unspecified) -3.3%
O=C(CCC(=O)Nc1ccc(Cl)cc1Cl)N/N=C/c1ccc([N+](=O)[O-])o1 33.1%
Cc1ccc(NS(=O)(=O)c2cccc(C(=O)NNC(=O)c3cccn3C)c2)c(C)c1 -2.3%
O=C(O)CSc1nc2ccccc2s1 0.2% and -11.4%
Cc1oc2c(C)c3oc(=O)c(CCC(=O)NCCCCCC(=O)O)c(C)c3cc2c1C 18.8%
CCOC(=O)CNC(=O)c1cc(-c2ccc3c(c2)OCCO3)oc1C -25%
Cc1cc(/C=C2/C(=O)NN(c3ccccc3)C2=O)c(C)n1-c1cccc(O)c1 -42.2%
Cc1cc(OCC(=O)NCCc2ccc(S(N)(=O)=O)cc2)c2c(C)c(C)c(=O)oc2c1 8.3%
Cc1nc2scc(C)n2c(=O)c1S(=O)(=O)Nc1ccc(N2CCOCC2)cc1 14.2%
CCOC(=O)c1c(NC(=O)CSc2n[nH]c(-c3ccco3)n2)sc(C)c1C 11.6%
C=CCOC(=O)C1=C(C)NC(C)=C(C(=O)OCC=C)C1/C=C/c1ccccc1 -0.8%
COc1ccc(N=Cc2cc(Cc3ccccc3Cl)cc([N+](=O)[O-])c2O)cc1OC -10.2%
CCCCn1c(N)c(N(CC(C)C)C(=O)c2cccc(S(=O)(=O)N3CCCCCC3)c2)c(=O)[nH]c1=O 0.1%
CCOc1ccccc1NC(=O)CCc1nnc2ccc(N3CCC4(CC3)OCCO4)nn12 -11.6%
COc1ccc(-c2cnn3cc(-c4cccc(Cl)c4)cnc23)cc1 -3.7%
Cc1ccc2nc(-c3ccccc3)cn2c1 26.7%
O=C(CCSc1nc(-c2ccco2)cc(C(F)(F)F)n1)N1CCN(c2ccccc2)CC1 -17.1%
C=C(C)COc1ccc2c(C)c(CC(=O)N3C[C@H]4C[C@@H](C3)c3cccc(=O)n3C4)c(=O)oc2c1 5%
C[C@]12CCC3C(CC[C@H]4CC(O)CC[C@]34C)C1CC/C2=N/NC(=O)c1ccncc1 (stereo partly specified) -5.7%
Cc1c(C(=O)N2CCN(c3ccccn3)CC2)sc2ncnc(N3CCOCC3)c12 -1.8%
COc1cccc(/C=N/Nc2ncnc(N)c2[N+](=O)[O-])c1OC -39.2%
COc1ccccc1/C=N/NC(=O)c1sc(C)nc1C 6.4%
CN1C(=O)C2(C(C#N)=C(N)N(c3cc(Cl)cc(Cl)c3)C3=C2C(=O)CC(C)(C)C3)c2ccccc21 (stereo unspecified) 48.4%
Cn1c(=O)cc(NCCc2ccccc2)[nH]c1=O -8.7%
CCc1nnc(NC(=O)CCC(=O)N2CCN(Cc3ccc(Cl)cc3)CC2)s1 5.9%
Cc1ccc2nc(NC(=O)CSCc3ccccc3)sc2c1 -2.4%
O=C(O)c1ccc(Nc2nc3ccccc3nc2NS(=O)(=O)c2cccs2)cc1 7.1%
C#CC(=O)N(c1ccc(OC)c(OC)c1)C(C(=O)NC1CCCC1)c1cccs1 (stereo unspecified) -0.2%
O=C(c1ccc(Cl)c([N+](=O)[O-])c1)N1CCN(c2ccccn2)CC1 6.3%
Cc1ccc(C(=O)NS(=O)(=O)c2ccc(C)cc2)cc1 -1.5%
Cc1ccc(C(=O)Nc2cccc(C(F)(F)F)c2)cc1Nc1ccccn1 -0.8%
Nc1ccc(-c2nc3ccc(N)cc3[nH]2)cc1 -7%
O=c1[nH]c(SCc2ccccc2F)nc2ccccc12 8.9%
COc1ccccc1N1CCN(C(=O)c2sc3nc(C)nc(N4CCN(c5ccccn5)CC4)c3c2C)CC1 16%
Cc1sc2c(=O)n3c(nc2c1C(=O)NC1CCCCC1)CCCCC3 16.8%
Fc1ccc(NC(=S)Nc2cc(Cl)ccc2Cl)cc1 -16.8%
COc1ccc(N2CCN(C(=O)Cn3c(=O)[nH]c4ccsc4c3=O)CC2)cc1 0.6%
Cc1ccc(NC(=O)CCSc2nnc3ccccn23)cc1 18.1%
Cc1ccc(NS(=O)(=O)c2cc(NC(=O)c3cc(=O)[nH]c(=O)[nH]3)ccc2Cl)c(C)c1 22.6%
O=C(c1cc2ccccc2oc1=O)N1CCCCCCC1 9.4%
CCOc1ccc(S(=O)(=O)N2CCC(C(=O)N3CCCC3)CC2)cc1C 24.6%

inhibition, active:
CN=c1scc(-c2ccccc2F)n1/N=C/c1ccc[nH]1 90.4%
Cc1cc(C)nc(SCC(=O)Nc2ccnc3ccccc23)n1 50.5%
CC(O)c1cccc(NC(=O)Nc2cccc(NC(=O)Nc3cccc(C(C)O)c3)c2)c1 (stereo unspecified) 73.1%
CN(C)/N=C/C=C1\CCC/C(=C\c2ccc(F)c(F)c2)C1=O 63%
Cc1ccc2c(c1)sc(-c1ccc(N(C)C)cc1)[n+]2C 51%
Cc1ccc(C(=O)Nc2cnc3ccccc3c2)cc1 54.2%
Cc1cccc(-n2c(C)cc(C=C3C(=O)c4ccccc4C3=O)c2C)c1 57.4%
O=[N+]([O-])c1ccc(-c2c(O)c3ccccc3c3nc4ccccc4nc23)cc1 58.6%
O=S(=O)(Nc1nc2ccccc2nc1Nc1cccc(S(=O)(=O)N2CCCCC2)c1)c1ccccc1 55.5%
Cc1cccc(C)c1N=C1C(=O)Nc2ccccc21 57.9%
COc1cccc(-c2nc3c(c(SCC(=O)N4CCOCC4)n2)Cc2c(CO)cnc(C)c2O3)c1 52.5%
